These results are taken from PubChem BioAssay.

Values joined by “and” are separate entries in the source; they are usually repeats but may differ in a detail not shown here. Identical values can stand only once. Active and inactive are the calls of the source. Unless noted, the rule behind the calls is not given here.

Assay [1] is described as follows: anti-His antibody binders, primary screen, artefact control for SMM control protein annotation, biochemical, small-molecule microarray, 635 nm fluorescence (AID 1128).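 Note: score merges feature fluorescence with signal-to-noise for each printed compound spot.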 Conditions: anti-His Alexa647 antibody binding, higher = more signal.
The subject of assay [2] is Human papillomavirus type 1a E7 protein (residues 1-88). Description: HPV1a E7 small-molecule binders, primary screen, biochemical, small-molecule microarray, residues 1-88, 635 nm (AID 1129). Particulars: small-molecule microarray binding, fluorescence 635 nm; higher = more signal.
For assay [3], the target named is Focal adhesion kinase 1 (Homo sapiens) (UniProt Q05397). Description: small-molecule microarray binders of FAK, primary screen, biochemical, 635/667 nm fluorescence, BSA, DTT (AID 1130).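 Note: composite of spot emission at 667 nm and signal to noise over triplicate slides.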 Particulars: PTK2 binding, 635 nm fluorescence, higher = more signal.
Chain of Focal adhesion kinase 1 (Homo sapiens) (Q05397 whole entry, looked up): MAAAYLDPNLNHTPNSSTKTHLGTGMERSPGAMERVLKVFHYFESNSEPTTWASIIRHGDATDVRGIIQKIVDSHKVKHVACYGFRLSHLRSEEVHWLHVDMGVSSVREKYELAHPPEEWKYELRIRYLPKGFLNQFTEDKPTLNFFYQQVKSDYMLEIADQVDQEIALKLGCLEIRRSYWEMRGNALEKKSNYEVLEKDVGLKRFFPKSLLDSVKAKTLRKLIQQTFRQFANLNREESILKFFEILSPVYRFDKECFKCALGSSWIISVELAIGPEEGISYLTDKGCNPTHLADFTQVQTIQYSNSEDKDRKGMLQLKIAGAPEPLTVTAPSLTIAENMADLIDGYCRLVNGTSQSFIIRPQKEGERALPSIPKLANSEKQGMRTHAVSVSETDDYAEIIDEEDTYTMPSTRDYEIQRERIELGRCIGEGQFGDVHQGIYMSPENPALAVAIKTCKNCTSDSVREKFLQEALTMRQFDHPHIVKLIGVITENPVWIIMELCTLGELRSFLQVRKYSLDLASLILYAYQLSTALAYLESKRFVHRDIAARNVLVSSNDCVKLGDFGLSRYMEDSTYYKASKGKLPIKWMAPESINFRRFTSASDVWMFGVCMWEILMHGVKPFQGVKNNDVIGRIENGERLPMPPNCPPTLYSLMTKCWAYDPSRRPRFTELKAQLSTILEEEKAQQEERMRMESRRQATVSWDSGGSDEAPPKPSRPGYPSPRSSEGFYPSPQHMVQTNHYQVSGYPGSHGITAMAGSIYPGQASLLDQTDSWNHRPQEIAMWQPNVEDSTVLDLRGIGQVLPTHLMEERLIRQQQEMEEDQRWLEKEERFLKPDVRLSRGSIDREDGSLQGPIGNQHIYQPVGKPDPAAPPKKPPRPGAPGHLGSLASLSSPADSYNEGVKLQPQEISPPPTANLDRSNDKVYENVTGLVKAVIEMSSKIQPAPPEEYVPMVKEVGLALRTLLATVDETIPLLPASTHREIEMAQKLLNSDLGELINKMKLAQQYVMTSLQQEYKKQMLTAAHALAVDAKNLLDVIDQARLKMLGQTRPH
The test system of assay [4] is Fibrinogen (Alexa647-labelled). Description: fibrinogen binders on compound microarrays, profiling panel, artefact control for SMM control-protein annotation, biochemical, small-molecule microarray, 635/667 nm fluorescence (AID 1131).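 Note: z-score merges 667 nm fluorescence with per-spot signal-to-noise over triplicate slides.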 Conditions: fibrinogen-A647 binding fluorescence, higher = more signal.
Assay [5] addresses Follistatin (Homo sapiens) (UniProt P19883). Put plainly: follistatin binders on small-molecule microarrays, primary screen, biochemical, small-molecule microarray, 635/667 nm fluorescence (AID 1132). Particulars: FST binding, 635 nm fluorescence, higher = more signal.
The target of assay [6] is Fibroblast growth factor 2 (Homo sapiens) (UniProt P09038). Put plainly: FGF2 binders on small-molecule microarrays, primary screen, biochemical, small-molecule microarray, 635/667 nm fluorescence (AID 1133). Conditions: small-molecule microarray binding, FGF2, fluorescence 635/667; higher = more signal.
Chain of Fibroblast growth factor 2 (Homo sapiens) (P09038 whole entry, looked up): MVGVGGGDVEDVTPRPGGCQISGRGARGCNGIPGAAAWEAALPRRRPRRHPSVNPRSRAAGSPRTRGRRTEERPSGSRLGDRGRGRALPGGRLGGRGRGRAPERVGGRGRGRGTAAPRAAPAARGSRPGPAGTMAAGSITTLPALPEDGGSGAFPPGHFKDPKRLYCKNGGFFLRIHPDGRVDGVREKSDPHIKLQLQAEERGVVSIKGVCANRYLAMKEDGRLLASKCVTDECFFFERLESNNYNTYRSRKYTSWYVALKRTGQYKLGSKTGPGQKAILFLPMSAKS
Assay [7] can be described thus: mitochondrial membrane potential change in A549 cells, profiling panel, cell-based, JC-1 fluorescence, basal, 24 h, 100 nL (AID 1138).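 Note: A549 lung adenocarcinoma cells under basal conditions with no added stimulus; test concentration not given here.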 Conditions: higher = more signal.
The next assay deals with Lefty1. Description: Lefty1 binders on small-molecule microarrays, primary screen, biochemical, small-molecule microarray, 635/667 nm fluorescence (AID 1139). Particulars: small-molecule microarray binding, fluorescence 635/667; higher = more signal.
The test system of assay [8] is wheat germ agglutinin (Triticum aestivum), Alexa647-labelled. Description: wheat germ agglutinin binders on compound microarrays, profiling panel, artefact control for SMM control-protein annotation, biochemical, small-molecule microarray, 635/667 nm fluorescence (AID 1140).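 Note: score merges 667 nm feature emission with signal to noise over triplicate slides.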 Particulars: WGA-A647 binding, 635 nm fluorescence, higher = more signal.
The target of assay [9] is Luciferin 4-monooxygenase (Photinus pyralis) (UniProt P08659). Put plainly: firefly luciferase enzyme inhibitors, primary screen, biochemical, luminescence, purified enzyme, 2006 set (AID 1141).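 Note: cell-free assay with purified firefly luciferase at 100 ng per well in PBS; test concentration not given here.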 Conditions: SteadyGlo luminescence, 30 min, higher = more signal, called active from +8 up or from −8 down.
Chain of Luciferin 4-monooxygenase (Photinus pyralis) (P08659 whole entry, looked up): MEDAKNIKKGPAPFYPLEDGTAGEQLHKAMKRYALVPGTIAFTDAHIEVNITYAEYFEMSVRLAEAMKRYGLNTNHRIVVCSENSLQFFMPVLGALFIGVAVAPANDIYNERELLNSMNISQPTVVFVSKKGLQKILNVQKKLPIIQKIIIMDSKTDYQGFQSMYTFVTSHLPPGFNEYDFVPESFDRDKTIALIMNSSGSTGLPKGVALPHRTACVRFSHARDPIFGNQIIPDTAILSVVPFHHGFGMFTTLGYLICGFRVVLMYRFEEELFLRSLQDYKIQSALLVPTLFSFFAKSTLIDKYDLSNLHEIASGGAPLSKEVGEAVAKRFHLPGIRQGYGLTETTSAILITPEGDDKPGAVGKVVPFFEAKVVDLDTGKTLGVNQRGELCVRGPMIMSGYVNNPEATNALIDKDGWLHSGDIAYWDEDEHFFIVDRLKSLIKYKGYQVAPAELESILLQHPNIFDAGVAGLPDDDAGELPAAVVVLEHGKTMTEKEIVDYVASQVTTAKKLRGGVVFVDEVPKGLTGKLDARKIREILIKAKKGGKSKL
In assay [10] the test system is Wnt5a (protein binding on small-molecule microarray). Put plainly: Wnt5a binders on small-molecule microarray, primary screen, biophysical, 635/667 nm fluorescence (AID 1142).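 Note: fluorescence read at 667 nm with signal to noise per printed feature.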 Conditions: 635 nm fluorescence, higher = more signal.
Assay [11] can be described thus: cell viability in Huh7 cells, primary screen, cytotoxicity control for HCV replication inhibitor project, CellTiter-Glo luminescence, basal, 48 h (AID 1143).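 Note: Huh7 hepatoma cells carrying a hepatitis C replication reporter with no stimulus; test concentration not given here.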 Particulars: Huh7 HCV replicon, higher = more signal, called active from +8 up or from −8 down. In general terms: ATP-based viability assays read luminescence as a measure of living cells.
Assay [12] in a line: P. aeruginosa biofilm formation inhibitors, primary screen, PAO1 strain, BacTiter-Glo luminescence, LB-PBS (AID 1144). Particulars: 12 h, higher = more signal.
The nature of assay [13]: CREB reporter modulators without forskolin, primary screen, cell-based, PC12, CRE-LacZ reporter, unstimulated (AID 1145). Conditions: no forskolin, luminescence, 4.5 h, higher = more signal, called active from +8 up or from −8 down.
Assay [14] is described as follows: CREB reporter modulators under forskolin, primary screen, cell-based, PC12, CRE-LacZ reporter, forskolin-stimulated (AID 1146).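 Note: PC12 cells with 6xCRE LacZ reporter stimulated by forskolin 10 µM; beta-galactosidase reporter signal reflecting CREB driven transcription.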 Particulars: luminescence, 4.5 h, higher = more signal, called active from +8 up or from −8 down.
Assay [15] deals with Streptavidin (Streptomyces avidinii) (UniProt P22629). Description: streptavidin binders on small-molecule microarray, primary screen, artefact control for SMM compound annotation, biophysical, 635/667 nm fluorescence (AID 1147).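 Note: signal reflects streptavidin binding to arrayed compounds as a control protein.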 Particulars: streptavidin binding, higher = more signal.
Chain of Streptavidin (Streptomyces avidinii) (P22629 whole entry, looked up): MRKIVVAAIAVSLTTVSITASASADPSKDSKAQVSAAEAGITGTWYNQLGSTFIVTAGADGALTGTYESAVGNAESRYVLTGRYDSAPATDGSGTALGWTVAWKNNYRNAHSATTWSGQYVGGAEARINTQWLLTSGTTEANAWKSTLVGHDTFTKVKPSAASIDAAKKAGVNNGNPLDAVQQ
A short description of assay [16]: small-molecule binders of probe aInhba, primary screen, biochemical, small-molecule microarray, 635/667 nm fluorescence (AID 1148).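 Note: score merges 667nm spot fluorescence with signal-to-noise for antibody binding to printed compounds.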 Conditions: higher = more signal.
Assay [17] concerns the target Torsin-1A (Homo sapiens) (UniProt O14656). Put plainly: torsin A binders from cell lysate, primary screen, small-molecule microarray, wild-type, 635/667 nm (AID 1149). Particulars: COS7 hTOR1A-WT lysate, 635 nm fluorescence, higher = more signal.
Assay [18] shares this target. Put plainly: small-molecule binders of mutant TOR1A in lysate, primary screen, cell lysate, small-molecule microarray, COS7 lysate, 635/667 nm fluorescence (AID 1150).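 Note: score pools 667 nm emission and signal to noise measuring lysate protein binding.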 Conditions: COS7 hTOR1A mutant lysate, 635 nm fluorescence, higher = more signal.
The test system of assay [19] is Sonic hedgehog protein (Shh). Put plainly: small-molecule binders of Shh protein, primary screen, biochemical, small-molecule microarray, 635/667 nm fluorescence (AID 1151).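 Note: Shh protein binding to compounds spotted on small-molecule microarray slides; score combines spot fluorescence intensity with signal-to-noise across triplicate slides.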 Particulars: small-molecule microarray binding, 635 nm fluorescence; higher = more signal.

Chain of Torsin-1A (Homo sapiens) (O14656 whole entry, looked up): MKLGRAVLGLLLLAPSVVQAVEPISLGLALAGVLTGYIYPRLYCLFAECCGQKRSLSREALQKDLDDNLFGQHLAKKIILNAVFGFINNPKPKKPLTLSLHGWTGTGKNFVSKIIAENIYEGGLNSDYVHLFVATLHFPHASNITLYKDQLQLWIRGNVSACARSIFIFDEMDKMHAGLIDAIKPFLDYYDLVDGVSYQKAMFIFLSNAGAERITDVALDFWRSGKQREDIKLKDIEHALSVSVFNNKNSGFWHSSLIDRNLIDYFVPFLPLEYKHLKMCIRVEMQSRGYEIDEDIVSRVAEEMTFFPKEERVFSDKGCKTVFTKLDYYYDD
Chain of Follistatin (Homo sapiens) (P19883 whole entry, looked up): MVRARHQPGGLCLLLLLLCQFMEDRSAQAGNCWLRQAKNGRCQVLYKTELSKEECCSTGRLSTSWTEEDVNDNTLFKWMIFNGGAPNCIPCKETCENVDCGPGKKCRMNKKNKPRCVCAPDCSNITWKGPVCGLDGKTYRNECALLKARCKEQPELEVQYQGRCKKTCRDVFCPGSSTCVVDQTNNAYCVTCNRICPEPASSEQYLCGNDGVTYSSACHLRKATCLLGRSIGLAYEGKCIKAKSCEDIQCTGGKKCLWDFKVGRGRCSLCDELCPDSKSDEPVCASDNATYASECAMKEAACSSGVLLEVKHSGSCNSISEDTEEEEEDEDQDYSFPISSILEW

For `CCCCCN1CC=CC23O[C@@H]4C=CCCOC(=O)C4[C@H]2C(=O)N(C(C)CO)[C@@H]3C1=O` (stereo not given in full), the composite z-score in assay [1] is 1.58 and 0.0947; in assay [2], -0.367 and -0.292; in [3], -0.0918 and 0.206; in assay [4] it was -0.458 and 0.0661; in [5] it was -0.11 and -0.0282; in assay [6], -0.387 and -1.17. Further, the composite z-score is 0.178 and 0.382 in the assay with Lefty1; 0.138 and -0.194 in [8]; -0.226 and -0.744 in assay [10]; -0.819 and -0.0005 in assay [15]; -0.837 and -0.0933 in assay [16]; 1.07 and -1.42 in the assay with Torsin-1A (Homo sapiens) [17]. Also, the composite z-score with Torsin-1A (Homo sapiens) [18] was 0.128 and -0.904; in assay [19], 0.644 and 0.138. The z-score in [7] is -0.449 and -0.859; in assay [9], 0.328 (inactive) and 0.283 (inactive); in assay [11], -0.153 (inactive) and 0.0164 (inactive); in [12], -1.76 (inactive) and -0.529 (inactive); in [13], -0.48 (inactive) and -0.639 (inactive); in assay [14], -0.215 (inactive) and -0.498 (inactive).
With `C=CCN(CCCCC)C(=O)C1N(C(C)(C)CO)C(=O)C2C(C(=O)O)C3C=CC21O3` (stereo not given), the composite z-score was -0.608 and -2.12 in assay [1]; -0.943 and -0.793 in assay [2]; -0.132 and -1.41 in assay [3]; -2.7 and -1.18 in assay [4]; -1.39 and -2.44 in assay [5]; -2.46 and -1.74 in assay [6]. Also, the composite z-score was -1.1 and -1.42 with Lefty1; -0.356 and -1.51 in [8]; -0.912 and -0.258 in [10]; -1.6 and -1.67 in [15]; -0.213 and -0.0791 in assay [16]; -3.01 and -1.59 with Torsin-1A (Homo sapiens) [17]. For the same compound, the composite z-score in the assay with Torsin-1A (Homo sapiens) [18] was -2.24 and -1.18; in assay [19], -0.99 and -0.61. Further, the z-score in [7] was -0.401 and 0.244; in [9], 0.169 (inactive) and 0.977 (inactive); in [11] it was 0.879 (inactive) and 1.06 (inactive); in [12], 1.13 (inactive) and 1.98 (inactive); in [13], -0.0737 (inactive) and -0.484 (inactive); in assay [14], -0.0682 (inactive) and 0.563 (inactive).
With `C=CCN(C(=O)C(c1cccs1)N(C(=O)/C=C\C(=O)O)c1ccc(CCO)cc1)C(C)(C)C` (stereo not given), the composite z-score is 0.381 and 2.21 in [1]; 0.07 and 0.0514 in assay [2]; 0.721 and -0.265 in assay [3]; -0.548 and -3.6 in assay [4]; -0.985 and -1.66 in assay [5]; -1.22 and -1.05 in assay [6]. The composite z-score with Lefty1 was -1.76 and -2; in [8], 0.559 and -0.287; in [10] it was -0.156 and -1.27; in assay [15], -0.298 and -0.966; in assay [16] it was -0.154 and -0.227; in the assay with Torsin-1A (Homo sapiens) [17] it was -0.603 and -2.33. The composite z-score in the assay with Torsin-1A (Homo sapiens) [18] was 1.56 and -2.14; in assay [19], -0.754 and -1.36. For the same compound, the z-score in [7] was 0.428 and 0.741; in assay [9], -0.928 (inactive) and -0.538 (inactive); in assay [11], -0.243 (inactive) and 0.38 (inactive); in [12], -0.638 (inactive) and 0.984 (inactive); in assay [13], -0.0859 (inactive) and 0.597 (inactive); in assay [14], 0.332 (inactive) and -0.439 (inactive).
In the case of `COC(=O)C1=C(C)N(Cc2ccccc2)[C@]23O[C@](C(=O)OC)(C(=O)N2[C@@H]1c1ccccc1)[C@@H](C(=O)OC)[C@H]3C(=O)OC`, the composite z-score in assay [1] is 0.297 and 1.07; in [2], -0.813 and 0.143; in [3], -0.277 and 0.2; in [4] it was -2.79 and -0.188; in assay [5], -0.998 and 0.452; in assay [6], -0.179 and 0.403. Also, the composite z-score in the assay with Lefty1 was -0.625 and 0.747; in assay [8], 0.753 and -0.487; in [10] it was -0.13 and 0.206; in assay [15], -0.895 and -0.188; in assay [16] it was -0.188 and -0.218; in the assay with Torsin-1A (Homo sapiens) [17], -0.0921 and 0.481. The composite z-score with Torsin-1A (Homo sapiens) [18] is -0.107 and 0.299; in assay [19], -0.652 and 0.611. In addition, the z-score in assay [7] was 0.604 and 0.301; in [9], -0.781 (inactive) and -1.8 (inactive); in assay [11], 0.36 (inactive) and 0.333 (inactive); in [12], -0.754 (inactive) and 0.0472 (inactive); in assay [13], 0.745 (inactive) and -0.487 (inactive); in assay [14], -0.998 (inactive) and -0.909 (inactive).
